# DAX1 inh-1: inhibits human nuclear receptor DAX1. P51843. HEK293 Gal4-DAX1 luciferase reporter, luminescence. inhibition, % at 6.75 µM. 340,000 compounds, 0.99% hits;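 active = inhibition above the mean over all tested compounds plus 3 SD, cut at about 4.2% in these data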;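 note: 0% = DAX1-transfected cells with DMSO and 100% = empty-vector control cells with DMSO; inhibition shows as a rise in luminescence from relieved DAX1 repression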
# Target sequence (P51843 207-470 limits assumed): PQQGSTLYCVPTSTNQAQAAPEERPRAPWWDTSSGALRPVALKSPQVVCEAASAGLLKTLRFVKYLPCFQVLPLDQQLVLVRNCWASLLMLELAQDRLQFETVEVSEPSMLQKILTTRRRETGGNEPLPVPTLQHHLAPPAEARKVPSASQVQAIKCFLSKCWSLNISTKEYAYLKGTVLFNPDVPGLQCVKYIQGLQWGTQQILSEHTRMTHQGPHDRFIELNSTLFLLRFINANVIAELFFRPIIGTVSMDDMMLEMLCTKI
# ssDAF-12 act: activates DAF-12 receptor from parasite S. stercoralis; activation, % at 6.8 µM; 370,000 compounds, 1% hits; AID 652126; HEK293 ssDAF-12/GRIP1 lit1-tk-luc reporter, luminescence; % of 3 µM dafachronic acid response;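 active = activation above the mean over all tested compounds plus 3 SD, cut at about 0.9% in these data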;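 note: 0% = DMSO-only wells and 100% = 3 µM delta7-dafachronic acid wells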
# hgDAF-12 ag: hgDAF-12 agonism, primary luciferase screen; HEK293 GAL4-hgDAF12 UAS-luciferase reporter, agonist luminescence; normalized to butyrate control; activation, % at 6.8 µM; 370,000 compounds, 1.8% hits; AID 687014;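 active = activation above a cutoff set at the mean of all screened compounds plus 3 SD, cut at about 10% in these data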;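 note: 0% = DMSO wells and 100% = sodium butyrate wells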
# SMARCA2 activ: increases SMARCA2 function in MMTV reporter cells; MG213 cells, MMTV-luciferase reporter, dexamethasone, overnight; activation, % at 9.1 µM; 370,000 compounds, 1% hits; AID 652017; in the data active = activation above about 7.8%;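 note: 0% = vehicle wells and 100% = reference activator wells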
# hcDAF12 agonist: activators of H. contortus DAF-12 nuclear receptor | HEK293 hcDAF-12 lit1-tk-luc reporter, luminescence; 0% DMSO, 100% Δ7-dafachronic acid | activation, % at 6.8 µM | 370,000 compounds, 1.4% hits | AID 652067;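 active = activation above the mean of all tested compounds plus 3 SD, cut at about 5.5% in these data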;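 note: 100% = response to 3 µM Δ7-dafachronic acid high control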
# DAX1 inh-2: blocks DAX1 repression of SF-1 activated StAR promoter | HEK293T StAR-luciferase reporter, SF-1/DAX-1 repression relief | inhibition, % at 6.8 µM | 370,000 compounds, 1.1% hits | AID 652010;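 active = inhibition above the mean over all tested compounds plus 3 SD, cut at about 3.6% in these data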;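 note: 0% = DAX-1 cells with DMSO and 100% = cells lacking DAX-1 with DMSO; higher inhibition means more luminescence from relief of DAX-1 repression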
# * = called active by the depositor; · = no result given. In the library only some 4.8% were active in any assay of this set; here they are far more common.
SMILES,DAX1 inh-1,ssDAF-12 act,hgDAF-12 ag,SMARCA2 activ,hcDAF12 agonist,DAX1 inh-2
Cc1ccc(C)c(NC(=O)CN(C)C(C)C(=O)N2CCCC2)c1 (configuration not stated),-1,-1,0,-1,-1,0
Fc1ccc(Cn2nnnc2CN2CCN(C3CCCCC3)CC2)cc1,-1,-2,0,-1,0,0
Cc1ccn(CCC(=O)NC2CC(C)(C)Cc3c2cnn3-c2ccccc2C)n1 (configuration not stated),1,-1,2,-1,3,3.8*
COc1ccc(C(C(=O)Nc2ccc(F)cc2)N2CCN(CC(=O)N3CCCC3)CC2)cc1 (configuration not stated),·,-1,-2,0,-1,4.2*
COC(=O)c1ccc2c(c1)C(NC(C)=O)CCc1cc(OC)c(OC)c(OC)c1-2 (configuration not stated),1,0,-4,-2,-1,4.3*
COC(=O)c1ccc(NC(=O)C2CC3CCC2C3)cc1 (configuration not stated),2,-1,7,4,0,1
O=C(Nc1ccccc1)Nc1ncc([N+](=O)[O-])s1,-2,0,5,-4,5,3.7*
Cc1ccc(CNC(=O)C2CCC(=O)N(CCc3ccc(Cl)cc3)C2)s1 (configuration not stated),1,1.1*,2,0,-1,-1
Cc1ccc(C(=O)NC(=S)N(C)C2CCCCC2)cc1,0,0,11*,1,4,3
CC(C)C(=O)NNc1nc2ccccc2s1,0,-1,9,3,6.2*,1
CC1=NN(c2nc(-c3ccc(C)cc3)cs2)C(=O)C1N=Nc1ccccc1O (configuration not stated),·,0.9*,1,3,2,0
Cc1c(CBr)[n+](=O)c2c(n1[O-])C(Br)CCC2Br (configuration not stated),1,1.4*,-1,3,2,-1
NC(=O)c1ccc(=O)n(Cc2ccc(F)c(F)c2)c1,0,-1,0,1,-1,0
COc1ccc(N=C2SCC(=O)N2c2ccc(OC)cc2)cc1,0,-1,0,0,-1,-1
Cc1ccc(-c2cc(C(=O)NCCCn3ccnc3)no2)cc1,0,-1,8,0,-2,0
CCSc1nsc(NC(=O)Nc2ccccc2Cl)n1,1,0,11*,1,0,0
CC[N+](CC)(CC)CC(=O)Nc1ccc(SC(F)F)cc1,2,-1,-2,1,-1,0
O=C(O)CC(CC(=O)Nc1ccc(F)c(Cl)c1)c1ccc(Cl)cc1Cl (configuration not stated),10*,-2,1,-1,-1,0
Cc1ccc(NC(=O)COC(=O)CNC(=O)c2ccc3ccccc3c2)c([N+](=O)[O-])c1,0,-1,1,1,1,0
CCc1ccc(-c2nc(CCl)cs2)cc1,1,0,12*,4,6,3
COc1ccccc1N1Cc2ccc(OC)c(OC)c2C1=O,1,-1,-1,-1,-2,1
CCCCN(CCCC)CCNC(=O)CN1C(=O)CSc2ccc(S(=O)(=O)N3CCCCC3)cc21,0,-1,2,7,2,0
Cc1nc(SCC(=O)Nc2cccc(S(=O)(=O)N3CCOCC3)c2)nc(C)c1C,-1,-1,1,-5,-2,-2
CCOc1ccc(/C=C/C(=O)N2CCOCC2)cc1OC,0,-1,-1,2,0,0
O=C(C[n+]1ccc2ccccc2c1)c1ccccc1,4.8*,1,9,2,4,1
SMILES,DAX1 inh-1,ssDAF-12 act,hgDAF-12 ag,SMARCA2 activ,hcDAF12 agonist,DAX1 inh-2
COc1cc(CNCCCCO)ccc1OCc1ccccc1F,0,-1,11*,0,1,1
COC(=O)c1ccc2nc(-c3cccc(Br)c3)c(Cc3cccc(F)c3)n2c1,·,-1,5,-2,-2,0
COc1cc(Nc2cc(C)nc3ncnn23)cc(OC)c1OC,5.5*,-1,0,-2,1,0
CN(C)c1ccc(/C=C/c2cccc[n+]2[O-])cc1,·,-1,5,1,6.3*,1
S=C(NCCN1CCOCC1)Nc1cccc(Cl)c1,1,-1,-1,0,2,-1
CN(C)CCN(C(=O)c1ccc(S(=O)(=O)N(C)c2ccccc2)cc1)c1nc2ccc(Cl)cc2s1,0,0,5,14*,2,3
CC(=O)Nc1ccc(-c2csc(Nc3ncccn3)n2)cc1,3,-1,4,0,4,1
Cc1ccccc1-n1c(Cn2c(=O)sc3ccccc32)nnc1SCC(=O)Nc1nccs1,-1,-1,-3,-1,-1,0
Cc1cc2c(c(=O)n1CCc1ccccc1)C(C(C)C)C(C#N)=C(N)O2 (configuration not stated),-1,-1,3,-2,-1,1
Cc1occc1C(=O)NN=C1C2CC3CC(C2)CC1C3,3,1,9,5,4,4.0*
Cc1c(NC(=O)COC(=O)c2cccn2C)c(=O)n(-c2ccccc2)n1C,4.4*,-1,0,-2,1,1
Cc1cc(-c2nc3ccccc3o2)c2ccccc2n1,1,1.2*,1,1,2,-1
Cc1ccc(C(=O)COc2ncnc3cc(Cl)ccc23)cc1,·,-1,-2,-2,0,0
CC(=O)Nc1cccc2c1C(=O)N(c1ccc(C)cc1)C2=O,0,0,2,1,6.0*,2
CC(NC1CCN(Cc2ccccc2)CC1)c1ccc(F)cc1 (configuration not stated),0,1.1*,-2,2,-2,-1
COC(=O)c1c(NC(=O)Cc2ccccc2)sc2c1CCN(C(C)C)C2,1,-2,5,2,-2,1
CN(CC(=O)Nc1ccc(F)cc1)C(=O)CN1C(=O)NC2(CCCCC2)C1=O,1,-1,1,-2,1,0
O=C(NNC(=S)NC(=O)c1cccs1)c1ccc(O)cc1,0,-1,2,3,3,2
Clc1ccccc1Cn1nnc(-c2cccs2)n1,2,0,8,7,4,0
COc1cccc(OCc2nn[nH]n2)c1,2,-1,-1,2,-2,0
COc1cc(C)c(C(=O)Oc2cc(C)c(C(=O)O)c(O)c2C)c(O)c1C(=O)O,2,0,2,2,1,1
O=C(N/N=C/c1cccc(OC(=O)N2CCOCC2)c1)c1cccs1,1,-1,11*,1,4,1
CCc1nnc(NC(=O)CCn2cnc3ccccc3c2=O)s1,·,1.0*,-3,-1,-2,0
CN(C)CCCN(C(=O)c1ccc(S(=O)(=O)N(C)C)cc1)c1nc2cc3c(cc2s1)OCO3,2,1.5*,-2,1,1,-1
Cc1ccc2nc(N3CCOCC3)c(C=O)cc2c1,8.2*,-1,1,-1,-2,0
COCCCNCCCCOc1ccc(OCc2ccccc2)cc1,0,-1,6,4,3,1
CCCCOc1ccc(C2CCC(C(C)=O)C(C)C2)cc1 (configuration not stated),4.7*,-1,5,0,0,0

# Bioassay records from PubChem BioAssay.
